For eight compounds, AC50 and outcome results are on record in PubChem BioAssay (EPA / NIEHS).

In assay [1] the target is Androgen Receptor/SRC-1 Co-activator, AR (gene 367) (UniProt P10275). In words: OT_AR_ARSRC1_0480: Odyssey Thera (OT) 8-hour HEK293T Protein-Complementation Assay for Androgen Receptor/SRC-1 Co-activator (AID 2283354).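 Further: hits raise the complementation signal above DMSO so AC50 marks enhancers.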 Put shortly: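 Reconstituted split-Venus YFP signal from AR–SRC-1 interaction, read by imaging 8 h post-dose in stable HEK293T lines. The 488 nm nucleus-to-cytoplasm ratio (≥400 cells/image) was fitted upward against DMSO.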

In assay [2] the target is rat Mineralocorticoid Receptor (MR), Nr3c2 (gene 25672) (UniProt P22199). In words: NVS_NR_rMR: NovaScreen (NVS) Nuclear Receptor Binding Assay for rat Mineralocorticoid Receptor (MR) (AID 2283355). Put shortly:
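Primary HTS ran in duplicate at a single 25 uM concentration, with concentration-series follow-up for actives. Receptor source: adrenalectomized rat brain supernatant, cell-free. Radioligand displacement read by scintillation at 24 h, relative to DMSO baseline.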

In assay [3] the target is Estrogen receptor (Homo sapiens) + Estrogen receptor beta (Homo sapiens) (UniProt P03372+Q92731). In words: OT_ER_ERaERb_1440: Odyssey Thera (OT) 24-hour HEK293T Protein-Complementation Assay for Estrogen Receptor-alpha/-beta Homodimer (AID 2283356).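 Further: heteromer of ER alpha and ER beta binding domains; hits raise reporter fluorescence and both agonists and antagonists give an increase.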 The method in brief: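 Stable HEK293T PCA line, ERα LBD 310-547 + ERβ LBD 263-489 fused to reporter fragments; 24 h treatment; fluorescence read by laser scanning cytometry; positive fitting direction relative to DMSO.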

Assay [4] concerns the target PGR (gene 5241) (UniProt P06401). In words: NVS_NR_hPR: NovaScreen (NVS) Nuclear Receptor Binding Assay for human Progestron Receptor (PR) (AID 2283360).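 Further: active means loss of bound radioligand signal versus DMSO baseline.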 The method in brief:
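T47D-derived receptor preparation, cell-free, with tritiated or iodinated radioligand displacement measured by scintillation 18 h post-dosing. Single 25 uM duplicate screen, then concentration series; signal loss relative to DMSO.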

Assay [5] has as its target Nuclear receptor subfamily 1 group I member 2 (Homo sapiens) (UniProt O75469). Put plainly: NVS_NR_hPXR: NovaScreen (NVS) Nuclear Receptor Binding Assay for human Pregnane X Receptor (PXR) (AID 2283365).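 Further: a drop in FRET signal versus DMSO baseline means the compound binds.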 Put shortly: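 Human PXR protein, cell-free; compound added, incubated 2 h, TR-FRET read. Signal decrease vs DMSO = binding. Screened 25 uM duplicate, actives re-run as dilution series.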

Assay [6] has as its target rat Androgen Receptor (AR), Ar (gene 24208) (UniProt P15207). In words: NVS_NR_rAR: NovaScreen (NVS) Nuclear Receptor Binding Assay for rat Androgen Receptor (AR) (AID 2283366). Put shortly: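 Actives from a duplicate single-concentration (25 uM) primary run went on to concentration series. Displacement of radioligand was counted by filtration and scintillation, 18 h post-dose, using prostate extracts from testosterone-pretreated rats, with DMSO as baseline.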

Assay [7] concerns the target guinea pig Sigma Receptor, Non-selective Binding, SIGMAR1 (gene 100135589) (UniProt Q60492). Put plainly: NVS_OR_gSIGMA_NonSelective: NovaScreen (NVS) Nuclear Receptor Binding Assay for guinea pig Sigma Receptor, Non-selective Binding (AID 2283367). Put shortly: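 Guinea pig brain membrane sigma sites were labelled with a radioligand, and bound radioactivity was counted after filtration 1 h post-dose. Compounds were screened at 25 uM in duplicate, then retested as concentration series when active.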

The target in assay [8] is Peroxisome proliferator-activated receptor gamma (Homo sapiens) (UniProt P37231). In words: NVS_NR_hPPARg: NovaScreen (NVS) Nuclear Receptor Binding Assay for human Peroxisome Proliferator-activated Receptor gamma (PPARg) (AID 2283370). Put shortly: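 Chemicals were tested first in duplicate at 25 uM, then in concentration series if active. Binding to cell-free PPARg protein was measured by fluorescence polarization after 2 h, with loss of signal scored against DMSO.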

Assay [9] concerns the target Androgen Receptor/SRC-1 Co-activator, AR (gene 367) (UniProt P10275). In words: OT_AR_ARSRC1_0960: Odyssey Thera (OT) 16-hour HEK293T Protein-Complementation Assay for Androgen Receptor/SRC-1 Co-activator (AID 2283353).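 Further: actives raise the signal above DMSO so potency reflects increased AR and SRC-1 complex.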 Put shortly:
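Stable HEK293T line carries AR and SRC-1 each linked to a Venus fragment; chemicals are applied for 16 h, cells imaged at two wavelengths, and the 488 nm nucleus/cytoplasm ratio is taken as the signal, rising relative to DMSO.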

Assay [10] deals with Retinoic acid receptor alpha (Homo sapiens) (UniProt P10276). In words: NVS_NR_hRAR_Antagonist: NovaScreen (NVS) Nuclear Receptor Binding Assay for human Retinoic Acid Alpha Receptor Antagonism (RAR) (AID 2283358). Put shortly:
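RARalpha antagonism was read by TR-FRET as loss of binding signal versus DMSO, 2 h after chemical addition, in a biochemical format. Single-concentration duplicates (25 uM) were run first, and actives were retested in concentration series.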

Assay [11] has as its target human Serotonin Transporter (SERT), SLC6A4 (gene 6532) (UniProt P31645). In words: NVS_TR_hSERT: NovaScreen (NVS) Transporter Assay for human Serotonin Transporter (SERT) (AID 2283372). Put shortly:
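Human platelet membrane preparation; displacement of radioligand from serotonin transporter measured after 1 h by filtration and scintillation counting. Single 25 uM duplicate screen, then concentration series for actives, with DMSO as negative baseline.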

Assay [12] addresses human Dopamine Transporter (DAT), SLC6A3 (gene 6531) (UniProt Q01959). In words: NVS_TR_hDAT: NovaScreen (NVS) Transporter Assay for human Dopamine Transporter (DAT) (AID 2283374).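 Further: activity means loss of bound radioligand signal relative to DMSO.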 The method in brief:
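Duplicate single-point screening at 25 uM preceded concentration-series follow-up of actives. Binding was measured by competitive displacement of a radioligand from DAT protein, filter-counted by scintillation 1 h after dosing. Decrease relative to DMSO taken as activity.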

Assay [13] addresses rat Serotonin Transporter (SERT), Slc6a4 (gene 25553) (UniProt P31652). In words: NVS_TR_rSERT: NovaScreen (NVS) Transporter Assay for rat Serotonin Transporter (SERT) (AID 2283375). The method in brief: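 Filtration-based radiodetection quantified loss of specific radioligand binding in rat forebrain membranes after 1 hour of chemical exposure, relative to DMSO. Chemicals were first tested in duplicate at 25 uM.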

Assay [14] concerns the target human Peroxisome Proliferator-activated Receptor alpha (PPARa), PPARA (gene 5465) (UniProt Q07869). In words: NVS_NR_hPPARa: NovaScreen (NVS) Nuclear Receptor Binding Assay for human Peroxisome Proliferator-activated Receptor alpha (PPARa) (AID 2283359).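 Further: activity means loss of TR-FRET signal versus DMSO baseline.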 Put shortly: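 Loss of TR-FRET binding signal relative to DMSO was measured 1 h after chemical addition to extracted receptor protein. Chemicals were first tested in duplicate at 25 uM, and actives were followed up in concentration series.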

Assay [15] concerns guinea pig Dopamine Transporter (DAT), gene 100714898. In words: NVS_TR_gDAT: NovaScreen (NVS) Transporter Assay for guinea pig Dopamine Transporter (DAT) (AID 2283369).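 Further: active compounds lower bound radioligand signal relative to DMSO.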 The method in brief:
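Scintillation counts of filter-retained radioligand report binding to guinea pig striatal membranes after 2 h. Activity scored as signal loss relative to DMSO, first at 25 uM in duplicate, then in concentration series to 50 uM.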

For assay [16], the system named is rat Norepinephrine Transporter (NET), gene 83511. In words: NVS_TR_rNET: NovaScreen (NVS) Transporter Assay for rat Norepinephrine Transporter (NET) (AID 2283373). Put shortly: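 Competitive radioligand displacement at the rat NET using forebrain membrane preparations, 1 h incubation, filter-based scintillation readout. Primary testing in duplicate at a single 25 uM concentration; confirmed actives retested across concentrations.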

Assay [17] has as its target Norway rat Vesicular Monoamine Transporter (VMAT2), neurotransmitter transporter, Slc18a2 (gene 25549) (UniProt Q01827). Put plainly: NVS_TR_rVMAT2: NovaScreen (NVS) Transporter Assay for Norway rat Vesicular Monoamine Transporter (VMAT2), neurotransmitter transporter (AID 2283376).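 Further: actives lower the bound radioligand signal below the DMSO level.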 Put shortly: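 Using rat forebrain membranes, specific radioligand binding to VMAT2 was measured by filtration and scintillation counting after 1 hour. Chemicals screened at 25 uM in duplicate, actives retested in concentration series, DMSO baseline.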

Assay [18] has as its target human Thyroid Receptor Alpha (TRa), THRA (gene 7067) (UniProt P10827). Put plainly: NVS_NR_hTRa_Antagonist: NovaScreen (NVS) Nuclear Receptor Binding Assay for human Thyroid Receptor Alpha Antagonism (TRa) (AID 2283362).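 Further: activity is loss of signal relative to DMSO baseline.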 Put shortly: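 Extracted protein, cell-free; 1 h incubation after dosing; AlphaLISA chemiluminescence binding readout. DMSO = baseline/neg ctrl; signal loss = activity. Primary: duplicate, 25 uM; secondary: conc. series on actives.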

“And” between values parts separate entries of the source, which are not always exact repeats. Equal entries are not always repeated. Results filed as inconclusive are left out. Where a structure was tested more than once in an assay, its records may differ in their call. The source made the active and inactive calls. How the source made its calls: active means hit-call score of the fitted dose curve at least 0.9, where 1 is the maximum; inconclusive means response in the unintended direction; inactive means score below 0.9.

Chain of Estrogen receptor (Homo sapiens) + Estrogen receptor beta (Homo sapiens) (P03372 whole entry, looked up, the tested form may be a part): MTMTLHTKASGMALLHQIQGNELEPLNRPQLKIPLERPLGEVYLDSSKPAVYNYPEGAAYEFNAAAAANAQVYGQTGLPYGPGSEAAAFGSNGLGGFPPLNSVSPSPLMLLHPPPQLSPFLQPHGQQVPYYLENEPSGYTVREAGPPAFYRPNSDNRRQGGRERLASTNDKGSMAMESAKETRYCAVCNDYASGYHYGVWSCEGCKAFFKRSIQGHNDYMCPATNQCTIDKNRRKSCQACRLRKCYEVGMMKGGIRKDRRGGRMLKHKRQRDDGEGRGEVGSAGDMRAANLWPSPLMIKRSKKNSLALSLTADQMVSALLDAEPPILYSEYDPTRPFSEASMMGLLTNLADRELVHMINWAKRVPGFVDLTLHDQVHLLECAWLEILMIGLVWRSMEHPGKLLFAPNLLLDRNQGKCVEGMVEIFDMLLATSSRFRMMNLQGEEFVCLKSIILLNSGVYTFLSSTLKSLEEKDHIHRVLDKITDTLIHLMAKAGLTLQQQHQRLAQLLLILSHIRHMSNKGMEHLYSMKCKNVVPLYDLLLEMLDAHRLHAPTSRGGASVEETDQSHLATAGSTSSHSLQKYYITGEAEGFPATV
Chain of Estrogen receptor (Homo sapiens) + Estrogen receptor beta (Homo sapiens) (Q92731 whole entry, looked up, the tested form may be a part): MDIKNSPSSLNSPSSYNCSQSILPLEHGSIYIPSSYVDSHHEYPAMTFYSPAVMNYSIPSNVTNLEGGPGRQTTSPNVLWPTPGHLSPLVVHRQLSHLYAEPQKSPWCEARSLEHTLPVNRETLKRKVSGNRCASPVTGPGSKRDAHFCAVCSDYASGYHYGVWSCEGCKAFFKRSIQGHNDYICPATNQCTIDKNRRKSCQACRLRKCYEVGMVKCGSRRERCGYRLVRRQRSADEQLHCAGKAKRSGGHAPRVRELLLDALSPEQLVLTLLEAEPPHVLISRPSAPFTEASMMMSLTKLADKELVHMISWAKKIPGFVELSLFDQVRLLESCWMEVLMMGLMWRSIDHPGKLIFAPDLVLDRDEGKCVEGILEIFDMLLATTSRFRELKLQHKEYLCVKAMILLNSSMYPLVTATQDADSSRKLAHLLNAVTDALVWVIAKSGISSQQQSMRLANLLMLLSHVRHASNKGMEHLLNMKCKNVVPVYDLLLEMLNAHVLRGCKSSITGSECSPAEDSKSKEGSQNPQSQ
Chain of Nuclear receptor subfamily 1 group I member 2 (Homo sapiens) (O75469 whole entry, looked up): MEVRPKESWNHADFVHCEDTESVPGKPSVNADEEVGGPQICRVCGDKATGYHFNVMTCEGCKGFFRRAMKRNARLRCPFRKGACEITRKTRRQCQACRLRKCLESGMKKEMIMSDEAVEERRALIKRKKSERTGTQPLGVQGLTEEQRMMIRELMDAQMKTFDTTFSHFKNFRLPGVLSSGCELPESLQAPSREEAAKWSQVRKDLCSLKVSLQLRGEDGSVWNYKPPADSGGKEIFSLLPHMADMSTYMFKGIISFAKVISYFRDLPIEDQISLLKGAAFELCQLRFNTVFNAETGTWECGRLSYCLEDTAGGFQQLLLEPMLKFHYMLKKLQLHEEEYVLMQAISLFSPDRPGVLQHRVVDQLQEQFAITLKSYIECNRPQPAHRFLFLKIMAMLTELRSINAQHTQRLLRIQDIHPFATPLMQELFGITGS
Chain of rat Androgen Receptor (AR), Ar (gene 24208) (P15207 whole entry, looked up): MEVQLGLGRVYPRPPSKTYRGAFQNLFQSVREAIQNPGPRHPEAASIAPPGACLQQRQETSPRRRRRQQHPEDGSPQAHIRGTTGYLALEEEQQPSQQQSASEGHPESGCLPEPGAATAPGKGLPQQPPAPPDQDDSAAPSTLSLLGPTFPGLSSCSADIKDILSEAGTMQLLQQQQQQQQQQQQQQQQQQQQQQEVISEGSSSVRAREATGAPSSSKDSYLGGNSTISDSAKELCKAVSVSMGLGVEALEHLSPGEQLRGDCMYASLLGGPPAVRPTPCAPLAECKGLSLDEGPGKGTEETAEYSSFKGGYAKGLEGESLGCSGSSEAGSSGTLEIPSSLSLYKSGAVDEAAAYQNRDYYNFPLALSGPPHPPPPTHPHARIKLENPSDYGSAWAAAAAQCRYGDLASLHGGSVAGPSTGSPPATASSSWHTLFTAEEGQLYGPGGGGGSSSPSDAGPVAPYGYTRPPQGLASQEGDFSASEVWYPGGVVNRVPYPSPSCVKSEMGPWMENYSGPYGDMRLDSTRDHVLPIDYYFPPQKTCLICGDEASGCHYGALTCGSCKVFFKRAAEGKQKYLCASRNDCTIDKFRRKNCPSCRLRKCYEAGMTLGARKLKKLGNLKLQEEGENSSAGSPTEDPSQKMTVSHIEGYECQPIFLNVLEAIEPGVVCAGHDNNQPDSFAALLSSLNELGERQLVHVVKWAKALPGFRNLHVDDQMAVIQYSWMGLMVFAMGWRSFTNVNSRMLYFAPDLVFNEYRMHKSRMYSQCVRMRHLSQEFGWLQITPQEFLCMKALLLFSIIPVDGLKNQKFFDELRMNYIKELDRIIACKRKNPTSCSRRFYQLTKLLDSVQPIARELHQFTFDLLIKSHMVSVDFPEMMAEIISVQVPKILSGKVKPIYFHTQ
Chain of human Dopamine Transporter (DAT), SLC6A3 (gene 6531) (Q01959 whole entry, looked up): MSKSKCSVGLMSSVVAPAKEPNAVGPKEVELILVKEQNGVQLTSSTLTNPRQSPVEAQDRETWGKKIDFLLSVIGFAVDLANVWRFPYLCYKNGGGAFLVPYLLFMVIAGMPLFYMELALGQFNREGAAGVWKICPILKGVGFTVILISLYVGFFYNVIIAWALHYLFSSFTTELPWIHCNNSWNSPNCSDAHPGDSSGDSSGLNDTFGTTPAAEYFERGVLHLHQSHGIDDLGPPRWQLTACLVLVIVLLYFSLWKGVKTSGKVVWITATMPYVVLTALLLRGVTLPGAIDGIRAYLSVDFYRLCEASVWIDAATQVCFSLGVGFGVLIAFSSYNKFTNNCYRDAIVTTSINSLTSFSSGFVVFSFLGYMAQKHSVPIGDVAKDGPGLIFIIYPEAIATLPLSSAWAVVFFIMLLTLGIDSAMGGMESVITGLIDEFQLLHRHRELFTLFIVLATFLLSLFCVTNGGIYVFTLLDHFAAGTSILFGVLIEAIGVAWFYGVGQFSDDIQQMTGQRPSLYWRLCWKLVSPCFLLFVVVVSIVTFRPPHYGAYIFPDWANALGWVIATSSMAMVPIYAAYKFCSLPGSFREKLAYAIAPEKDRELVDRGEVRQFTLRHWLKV
Chain of Peroxisome proliferator-activated receptor gamma (Homo sapiens) (P37231 whole entry, looked up): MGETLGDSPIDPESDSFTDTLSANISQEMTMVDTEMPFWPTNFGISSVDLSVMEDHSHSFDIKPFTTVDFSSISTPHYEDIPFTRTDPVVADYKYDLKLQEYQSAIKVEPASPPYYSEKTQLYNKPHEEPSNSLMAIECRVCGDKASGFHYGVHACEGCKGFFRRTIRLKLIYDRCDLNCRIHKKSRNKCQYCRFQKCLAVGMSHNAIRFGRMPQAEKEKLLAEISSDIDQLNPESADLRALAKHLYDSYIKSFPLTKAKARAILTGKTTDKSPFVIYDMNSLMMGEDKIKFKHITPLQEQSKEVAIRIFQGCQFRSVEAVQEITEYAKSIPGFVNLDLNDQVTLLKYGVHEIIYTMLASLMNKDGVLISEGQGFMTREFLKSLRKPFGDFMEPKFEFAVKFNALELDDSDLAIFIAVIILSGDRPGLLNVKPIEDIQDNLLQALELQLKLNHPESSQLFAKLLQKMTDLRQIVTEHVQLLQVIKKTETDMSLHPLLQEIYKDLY
Chain of Androgen Receptor/SRC-1 Co-activator, AR (gene 367) (P10275 whole entry, looked up, the tested form may be a part): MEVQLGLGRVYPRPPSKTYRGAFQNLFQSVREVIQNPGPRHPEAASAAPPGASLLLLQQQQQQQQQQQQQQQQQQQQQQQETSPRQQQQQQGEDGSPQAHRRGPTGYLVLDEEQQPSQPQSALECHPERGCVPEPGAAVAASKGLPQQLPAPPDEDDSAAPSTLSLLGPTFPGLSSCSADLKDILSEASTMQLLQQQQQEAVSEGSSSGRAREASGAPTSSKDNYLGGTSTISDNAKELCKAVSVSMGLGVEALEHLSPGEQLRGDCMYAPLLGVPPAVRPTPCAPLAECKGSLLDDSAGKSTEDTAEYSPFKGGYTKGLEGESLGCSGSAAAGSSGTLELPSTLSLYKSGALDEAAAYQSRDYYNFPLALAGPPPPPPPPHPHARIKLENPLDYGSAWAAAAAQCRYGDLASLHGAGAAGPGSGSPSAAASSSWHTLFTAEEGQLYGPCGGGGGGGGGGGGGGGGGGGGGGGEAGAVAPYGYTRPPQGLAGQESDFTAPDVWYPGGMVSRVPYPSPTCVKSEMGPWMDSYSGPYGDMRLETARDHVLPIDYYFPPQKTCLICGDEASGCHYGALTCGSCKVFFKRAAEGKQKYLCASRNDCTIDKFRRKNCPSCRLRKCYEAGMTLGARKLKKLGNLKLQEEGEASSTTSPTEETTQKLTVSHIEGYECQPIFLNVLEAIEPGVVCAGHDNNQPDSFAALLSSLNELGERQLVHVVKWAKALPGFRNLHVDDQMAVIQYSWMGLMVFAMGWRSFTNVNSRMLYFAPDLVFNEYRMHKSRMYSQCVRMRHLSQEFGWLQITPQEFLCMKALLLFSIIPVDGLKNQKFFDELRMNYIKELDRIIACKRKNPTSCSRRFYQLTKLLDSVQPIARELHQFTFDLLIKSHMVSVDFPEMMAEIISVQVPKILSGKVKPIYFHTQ
Chain of human Peroxisome Proliferator-activated Receptor alpha (PPARa), PPARA (gene 5465) (Q07869 whole entry, looked up): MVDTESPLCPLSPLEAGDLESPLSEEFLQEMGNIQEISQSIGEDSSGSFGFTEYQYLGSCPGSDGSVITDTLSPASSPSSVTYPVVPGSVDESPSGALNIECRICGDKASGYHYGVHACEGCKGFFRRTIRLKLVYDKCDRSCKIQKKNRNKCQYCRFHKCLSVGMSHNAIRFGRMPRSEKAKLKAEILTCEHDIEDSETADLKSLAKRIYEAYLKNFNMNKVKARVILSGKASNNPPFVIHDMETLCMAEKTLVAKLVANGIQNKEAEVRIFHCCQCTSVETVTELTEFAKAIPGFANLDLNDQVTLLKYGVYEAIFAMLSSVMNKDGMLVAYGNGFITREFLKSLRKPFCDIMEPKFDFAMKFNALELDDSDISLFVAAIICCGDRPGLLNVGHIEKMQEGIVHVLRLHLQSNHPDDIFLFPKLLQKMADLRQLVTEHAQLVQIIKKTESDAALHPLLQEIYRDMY

On to `CCC(=O)O[C@H]1CC[C@H]2[C@@H]3CCC4=CC(=O)CC[C@]4(C)[C@H]3CC[C@]12C`, for which the AC50 in assay [1] was 29.9 nM (active) [middle of 6 runs]; in [2] it was 0.517 µM (active); in assay [3], 14.9 µM (active) and 12.4 µM (active) and 14.7 µM (active); in [4], 1.04 µM (active); in assay [6], 1.53 µM (active) [middle of 4 runs]. Also, the outcome in assay [3], in assay [5], in [7] and in assay [8] was inactive.

With `CCNc1nc(NC(C)C)nc(SC)n1`, the call in [9] and in assay [1] was inactive.

Consider `Cc1ccccc1CO[C@@H]1C[C@@]2(C(C)C)CC[C@]1(C)O2`, for which the AC50 was 79.7 µM (active) in assay [9], 4.86 µM (active) in assay [11], 11.2 µM (active) in assay [12] and 6.62 µM (active) in assay [13]. Also, the compound was classed as inactive in assay [1] and in assay [10].

As to `CCC(C)(c1ccc(O)cc1)c1ccc(O)cc1`, the outcome in assay [2], in assay [14] and in assay [16] was inactive. In addition, the AC50 is 10.2 µM (active) in assay [4]; 16.7 µM (active) and 11.4 µM (active) and 9.16 µM (active) in assay [5]; 17.3 µM (active) in assay [15]; 5.51 µM (active) in assay [8]; 7.9 µM (active) in assay [12]; 5.28 µM (active) in [17].

Turning to `ClC1=C(Cl)[C@]2(Cl)[C@@H]3[C@@H](Cl)[C@H]4O[C@H]4[C@@H]3C1(Cl)C2(Cl)Cl`, the concentration at half-maximal activity (AC50) in assay [3] was 50 µM (active).

As to `CCOC(=O)C(O)(c1ccc(Cl)cc1)c1ccc(Cl)cc1`, the AC50 is 37 µM (active) in assay [9], 66.7 µM (active) in [1], 14.3 µM (active) in assay [15] and 3.45 µM (active) in [12]. Besides, in [3], the outcome was inactive.

Take `Oc1ccc(Cl)cc1Cl`: the outcome in assay [3], in assay [10], in assay [4], in assay [18] and in [8] was inactive.

For the compound `O=S(=O)(O)C(F)(F)C(F)(F)C(F)(F)C(F)(F)F`, the result in assay [3] and in [14] was inactive.

For orientation: AC50 means the midpoint of the concentration-response curve, whichever way the signal moves.
